Screens from PubChem BioAssay.
TDP43 rescue: inhibitors of TDP-43 toxicity in yeast. 410,000 tested, 1.8% active. Potency, µM (titrated, usually from 46.1 µM), most hits filed as activators. AID 652104. TDP-43 expressing yeast growth rescue, BacTiter-Glo, 24 h; further: nearly all actives have a fitted effect of over 50% in size
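In this qHTS, compounds that restore growth of yeast expressing TDP-43 appear as activators. Cells (OD600=0.02, galactose medium, raffinose-pregrown) are incubated with compound 24 hr at 30 deg C and growth is quantified by BacTiter-Glo.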
aSyn yeast inh: rescues yeast growth from alpha-synuclein toxicity; Yeast expressing alpha-synuclein, growth rescue, BacTiter-Glo, 24 h; AID 652106; 370,000 tested, 0.14% active; Potency, µM (doses to about 46.1 µM), hits mostly activators; further: nearly all actives have a fitted effect of over 65% in size
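Screening used galactose-induced yeast with toxic alpha-synuclein levels, exposed to compound for 24 hr at 30 deg C. Cell growth, read with BacTiter-Glo luminescence, gave the measured signal.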
FUS suppressor: suppressors of FUS proteinopathy in yeast. S. cerevisiae FUS-expressing, growth rescue, OD600, 24 h. Potency, µM (top dose mostly 76.6 µM), actives largely listed as activators. 390,000 tested, 0.24% active; further: nearly all actives have a fitted effect of over 55% in size
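Yeast FUS proteinopathy model; galactose-induced FUS (2%), starting OD 0.005. Cpds in dilution series, 24hr, 30C, 99% humidity. Abs 600 nm growth. Pos ctrl CP55940 (top 92uM final); neg ctrl DMSO.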
Abeta yeast res: compounds reversing amyloid beta toxicity in yeast; 410,000 tested, 0.063% active; yeast expressing A-beta42, growth rescue, OD600, 48 h; response scale: 0% DMSO, 100% iron-clioquinol control; Potency, µM (highest dose often 46.1 µM), usual class: activators; further: nearly all actives have a fitted effect of over 55% in size
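Yeast A-beta toxicity model in growth medium with pinned compounds, 48 h at 30 C; growth read as absorbance at 600 nm. Normalized to FeCl3/clioquinol equimolar mix (positive) and DMSO (negative).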
Numbers stand for hits; 0 = inactive; ? = inconclusive; - = not tested or not shown; [ ] = dose if it differs, or a comment. An excerpt weighted towards active compounds, which were near 2.1% of everything screened. The call rests on the fitted dose curve; in most records, active means well fitted curve in the direction sought with a large enough effect; inconclusive means small, poorly fitted or top-dose-only effect, or another doubt; inactive means no such curve, though single readings can be large; an effect the other way counts as inactive or inconclusive.

SMILES | TDP43 rescue | aSyn yeast inh | FUS suppressor | Abeta yeast res
NC1=NN=C(N2N=C(c3ccco3)CC2(O)C(F)(F)F)n2ncnc2C1 (stereo unspecified) | 0 | 0 | 0 | 0
COc1cccc(-c2nc(CCl)cs2)c1OC | 14µM | 0 | 0 | 0
COC(=O)c1ccc(COc2ncnc3sccc23)cc1 | ? | 0 | 0 | 0
CCOC(=O)N1C(=O)[C@](c2ccc(Cl)cc2)(C(C)C)N1C(=O)OCC | 16µM | 0 | 0 | 0
Cc1ccc(OCCC(=O)OCC(=O)Nc2ccc3[nH]c(=O)[nH]c3c2)cc1 | 0 | 0 | 0 | 0
COc1ccc(C(=O)c2coc3ccc(OC(C)=O)cc23)cc1 | 13µM | 0 | 0 | 0
N/C(=N\OC(=O)c1cccc(Br)c1)c1ccccn1 | 11µM | 0 | 0 | 0
N/C(=N\OC(=O)c1ccc(Cl)cc1Cl)c1cccnc1 | 13µM | 0 | 0 | 0
Cc1cccc2cc(CN(Cc3nnnn3Cc3ccco3)C3CCCC3)c3nnnn3c12 | 7.1µM | ? | 0 | 0
O=C(Nc1nc2c(s1)CCc1ccccc1-2)c1ccco1 | 13µM | 0 | 0 | 0
O=C(NC1CCCc2ccccc21)c1cccc(S(=O)(=O)N2CCN(c3ccccc3)CC2)c1 (stereo unspecified) | 0 | 0 | 0 | 0
Cc1ccc(CONS(=O)(=O)c2cc(C)ccc2C)cc1 | 32µM | 0 | 0 | 0
Cc1ccc(S(=O)(=O)CC(=O)c2ccc(C)c([N+](=O)[O-])c2)cc1 | 0 | 0 | 0 | 0
C=C(C)COc1ccc(-c2[nH]ncc2-c2ccc(Br)cc2)c(O)c1 | 0 | 0 | - | 0
O=C(/C=C/c1ccc(F)cc1)N1CCCc2ccccc21 | 18µM | 0 | 0 | 0
Cc1ccccc1NC(=O)c1ccc(-c2ccc(Cl)cc2Cl)o1 | 20µM | 0 | 0 | ?
O=[N+]([O-])c1ccc(/C=N/Nc2nc(N3CCCCCC3)nc(N3CCCCCC3)n2)o1 | 22µM | 0 | ? | 0
CC(=O)Nc1ccc(OCCCN2CCC(C(O)(c3ccccc3)c3ccccc3)CC2)cc1 | 0 | 0 | 0 | 0
Cc1cccc(-c2cc(NC(=O)C(C)(C)C)n(-c3ccccc3)n2)c1 | ? | - | 0 | 0
Cc1ccc2ccc(C(Nc3ccccc3)c3ccccc3)c(O)c2n1 (stereo unspecified) | ? | ? | 0 | ?
CCOc1ccc(Cl)cc1-c1cc(C(=O)NCc2ccccc2OC)[nH]n1 | 18µM | ? | ? | 0
O=C(CSc1nnc(SCc2ccc(Cl)cc2)s1)N1CCOCC1 | 22µM | 0 | 0 | 0
O=C(O)CN(c1cccc(C(F)(F)F)c1)S(=O)(=O)c1ccccc1 | 0 | 0 | 0 | 0
CN(C)c1nc(OCCOC(=O)COc2ccc(Cl)cc2Cl)nc(N(C)C)n1 | 0 | 0 | ? | 0
Nc1nc(-c2ccccc2)c(-c2ccccc2)s1 | 0 | 0 | 0 | 0
SMILES | TDP43 rescue | aSyn yeast inh | FUS suppressor | Abeta yeast res
O=C(c1ccccc1)N1CCN(CC(O)COc2cccc3ccccc23)CC1 (stereo unspecified) | 0 | 0 | 0 | 0
CC(=O)Nc1ccc(-c2ccnc3c2CC(C)(C(=O)Nc2ccc(C(C)C)cc2)O3)cc1 (stereo unspecified) | 35.5µM | 0 | ? | 0
COc1ccccc1-c1cccc([C@@H]2C[C@H]3[C@H](CON3C)CN2C(=O)CCc2ccccc2)c1 | 28µM | 0 | 0 | 0
O=Cc1ccc(OC(=O)/C=C/c2ccccc2)cc1 | 18µM | 0 | 0 | 0
CC12CCC(=O)C=C1CCC1C2CCC2(C)C(c3csc(N)n3)CCC12 (stereo unspecified) | 0 | 17.8µM | ? | 0
O=C(/C=C/c1cccs1)Nc1cccc(NC(=O)/C=C/c2cccs2)n1 | 7.9µM | 0 | 0 | 0
O=C1C2C3CCC(C3)C2C(=O)N1CNc1ccc(F)cc1 (stereo unspecified) | 0 | 0 | 0 | 0
COc1ccc(/C(N)=N/OC(=O)Cc2cccs2)cc1 | ? | 0 | 0 | 0
Cn1ncc(C(=O)Nc2ccc(OC(F)(F)F)cc2)c1-n1cccc1 | 13µM | 0 | 0 | 0
CC(=O)N1CCN(C(=O)c2ccc3oc(CCCc4ccccc4)nc3c2)CC1 | 0 | 0 | 0 | 0
CCCCCCCCN1C(=O)[C@@H](CC(=O)N2CCSCC2)C[C@@]2(C(=O)OC)C1=C[C@H](C(C)C)O[C@@H]2C1CC1 | - | - | 4.5µM | -
CN(C)CCN1C(=O)c2cccc3cc([N+](=O)[O-])cc(c23)C1=O | 0 | 0 | - | 0
COc1ccccc1N1CCN(C(=O)C2CC2)CC1 | 0 | 0 | 0 | 0
O=C(CSc1ncnc2sc3c(c12)CCCC3)c1ccccc1 | 0 | 0 | 0 | 0
CNC(=S)Nc1cccc(-c2cnc3ccccc3n2)c1 | 0 | 0 | 0 | 0
COc1ccc(CC(=O)N2CCN=C2SCc2ccc([N+](=O)[O-])cc2)cc1 | 7.9µM | 0 | 0 | 0
Nc1nc2ccc(O)cc2s1 | 0 | 0 | - | 0
CCC1CN(C(=O)Nc2ccc(C(=O)O)cc2)c2cc(Cl)ccc2O1 (stereo unspecified) | 13µM | - | 0 | 0
O=C(c1cccc(COc2cccc3ccccc23)c1)N1CCCC1 | 22µM | 0 | ? | 0
O=C(/C=C/c1ccccc1)NC(=S)NNC(=O)c1cccnc1 | 16µM | 0 | 0 | ?
Cn1c(/C(C#N)=N/O)nc2ccccc21 | 0 | 0 | 0 | 0
CC(c1ccccc1)N1CCn2c(nc3cc(NC(=O)NC4CCCCC4)ccc32)C1 (stereo unspecified) | 0 | 0 | 11µM | 0
CCOc1ccccc1NC(=O)CSc1nc2ccccc2nc1Cc1ccc(C)cc1 | 25µM | - | 0 | 0
CC1(C(=O)Nc2ccc(Cl)c(Cl)c2)CCN1Cc1ccccc1OC(F)F (stereo unspecified) | 22µM | 0 | 0 | 0
C[C@H](CO)N1C[C@H](C)[C@@H](CN(C)C(=O)Nc2ccc(C(F)(F)F)cc2)Oc2ccc(NC(=O)Nc3ccc(C(F)(F)F)cc3)cc2C1=O | ? | 0 | ? | 0
SMILES | TDP43 rescue | aSyn yeast inh | FUS suppressor | Abeta yeast res
CCOC(=O)[C@]12CCCC=C1N(CCCOC)C(=O)[C@@H]2CC(=O)NCc1ccc(C)o1 | - | - | 0 | -
COc1ccc(OC)c(-c2csc(NC(=O)Cc3ccccc3F)n2)c1 | ? | 0 | 0 | 0
CCCn1nc(NS(C)(=O)=O)c2cc3cccc(C)c3nc21 | 35µM | 0 | ? | 0
Cc1cc2ccccc2nc1SCC(=O)N1c2ccccc2CC1C (stereo unspecified) | 0 | 0 | 0 | 0
Cc1cccc(CCNc2ncnc3onc(-c4ccc(Cl)cc4)c23)c1 | 35µM | - | 0 | 0
O=C(NC(=S)Nc1ccccc1Cl)C1CC1 | 10µM | 0 | 0 | 0
COc1ccc(NC(=O)/C=C/c2cccc(Br)c2)cn1 | 0 | 0 | 0 | 0
COc1cccc(C(O)c2nc(-c3cccc(C(F)(F)F)c3)cs2)c1 (stereo unspecified) | 22µM | 0 | 0 | 0
O=C(Nc1ccccc1)N1CCN(c2nc(-c3ccccc3)ns2)CC1 | 11µM | 0 | 0 | 0
C/C(=N\Nc1ccc(C(=O)O)cc1)c1ccc(Br)cc1 | 10µM | 0 | 0 | 0
CC1CCCN(C(=O)c2ccc(CNc3c(N4CCCCC4)c(=O)c3=O)cc2)C1 (stereo unspecified) | 0 | 0 | 0 | 0
COc1ccc(-c2cc3nc(NCC4CCCCC4)n(C)c(=O)c3s2)cc1OC | 20µM | 0 | 0 | 22µM
CCOC(=O)c1cc(S(=O)(=O)N2CCN(c3ccc(C)cc3C)CC2)[nH]n1 | 14µM | - | ? | 0
Cc1nn(-c2ccccc2)c(Cl)c1CN(C(=O)CCl)c1cccc2ccccc12 | 18µM | 0 | 0 | 0
